This is an account of results in PubChem BioAssay (NCATS).

Results filed as inconclusive are left out. Active and inactive are the calls of the source. Calls follow the shape of the dose curve; as a rule, active = well fitted curve in either direction with a large enough effect (not every such curve was filed as active); inconclusive = small, poorly fitted or top-dose-only effect, or another doubt; inactive = flat fitted curve, though single readings scatter.
% is scaled to controls: 0 for no effect and ±100 for the full control effect.

The nature of the assay: AP1 Signaling Pathway (AID 357).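 Also: ME-180 reporter cells stimulated with EGF at its EC50 level.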 The note with it: ME-180 (cervical carcinoma) AP-1-bla reporter, EGF-induced, beta-lactamase ratio, 5 h; at 17.2 µM (top of the series) unless noted. The essentials:
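Beta-lactamase reporter under AP-1 response element, ME-180 background. Stimulus: EC50 EGF. Compound exposure 5 h, 37 °C. Detection: CCF4, 2.5 h RT, 460/530 nm. Values: AC50 from titration.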
With `Cc1nc2c(c(=O)n1CC1CCCO1)c1nc3ccccc3nc1n2CC(C)C` (centres undefined), the activity change, negative = inhibition is 2.75% (inactive).
Next, `O=c1cc(O)nc2n1CCCS2`: 5% (inactive).
Turning to `COc1cc(C)nc(N(C)S(=O)(=O)c2ccccc2Cl)n1`, the activity change, negative = inhibition is -3.56% (inactive).
Regarding `COc1cc(C2C3C(=O)N(c4ccccc4)C(=O)C3ON2c2ccccc2)ccc1O` (centres undefined), the activity change, negative = inhibition is 2.35% (inactive).
The figure for `COc1ccc(C2C(C#N)=C(N)SC(N)=C2C#N)cc1OC` is 5.54% (inactive); for `Clc1ccc2[nH]c3c(NCCCN4CCOCC4)ncnc3c2c1` it is 17% (inactive); for `CCOc1cccc(-c2nn3c(-c4ccco4)nnc3s2)c1` it is -15.5% (inactive).
`CCCCOC(=O)c1[nH]c(C)c(C(=O)OC)c1C`: the activity change, negative = inhibition was -3.13% (inactive).
The figure for `CC1(C)Cc2c(c(N3CCOCC3)nc3snc(N)c23)CO1` is -12.8% (inactive).
With `CCOc1ccccc1N1CCN(c2nc3ccccc3nc2C(C#N)C(=O)OC)CC1` (centres undefined), the activity change, negative = inhibition is -24.3% (inactive).
The figure for `CC(=O)Nc1ccc(NCC(O)COc2ccccc2)cc1` (centres undefined) is -3% (inactive); for `O=C1NC(c2cccs2)Nc2ccccc21` (centres undefined) it is -27% (inactive).
For the compound `CCOC(=O)CNC(=O)CNC(=O)c1ccc(OC)cc1`, the activity change, negative = inhibition is 8.37% (inactive).
Next, `O=C(NCc1ccccc1)C1C(=O)N(Cc2ccccc2)C(=O)C1C1(O)CCCC1` (centres undefined): -16.6% (inactive); `CC(C)Cc1[nH]c(=O)c(C#N)c2c1CCCC2`: 3.62% (inactive).
Take `Nc1nnc(CC2=CCCCC2)s1`: the activity change, negative = inhibition is 1.59% (inactive).
Next, `CCN=C1SC(C(=O)Nc2ccc(Cl)c(Cl)c2)CC(=O)N1CC` (centres undefined): -19.4% (inactive); `CCC1CC2(C)NC(=O)c3c(sc4c3CC(C)(C)OC4)N2C1=O` (centres undefined): -7.1% (inactive); `COC(=O)CCc1c(C)[nH]c(=S)[nH]c1=O`: 7.36% (inactive).
Regarding `CC(C)(C)C1=Nn2c(nnc2C2CCCCC2)SC1`, the activity change, negative = inhibition was -2.23% (inactive).
In the case of `c1coc(-c2nc3nc4ccccc4nc3n2-c2ccc3c(c2)OCCO3)c1`, the activity change, negative = inhibition is -28.6% (inactive).
The figure for `C/C(=N\O)c1c(C)c2ccccc2n1C` is 2.06% (inactive); for `Cc1cc(N2C(=O)C(=O)/C(=C(/O)c3ccc(F)cc3)C2c2cccc(Br)c2)no1` (centres undefined) it is -7.98% (inactive); for `CCCCOC(=O)CCc1nc2ccccc2[nH]1` it is 5.71% (inactive).
